{"source": "PubChem BioAssay (NCATS)", "key": {"[1]": {"experiment": "Viability counterscreen for agonist of constitutive androstane receptor (CAR) against the NCATS DSHEA and TCM libraries (AID 1794838)", "outline": "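Multiplexed counterscreen: after 24 h compound exposure with 0.75 uM PK11195, HepG2-CYP2B6-hCAR viability was quantified fluorimetrically (CellTiter-Fluor, 405/540 nm) prior to the ONE-Glo luciferase read.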"}, "[2]": {"biological_target": "Nuclear receptor subfamily 1 group I member 3 (Homo sapiens) (UniProt Q14994)", "sequence (Q14994 whole entry, looked up)": "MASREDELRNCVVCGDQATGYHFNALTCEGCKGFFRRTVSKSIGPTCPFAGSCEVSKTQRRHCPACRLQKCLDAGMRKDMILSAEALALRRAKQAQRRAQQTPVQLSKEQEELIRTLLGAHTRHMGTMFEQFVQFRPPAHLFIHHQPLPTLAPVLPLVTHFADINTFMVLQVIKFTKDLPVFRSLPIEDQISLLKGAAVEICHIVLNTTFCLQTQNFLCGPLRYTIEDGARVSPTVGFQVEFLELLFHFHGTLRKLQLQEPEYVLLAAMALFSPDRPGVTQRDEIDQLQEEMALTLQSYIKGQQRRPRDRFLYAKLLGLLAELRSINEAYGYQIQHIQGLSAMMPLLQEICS", "experiment": "Primary qHTS for agonist of constitutive androstane receptor (CAR) against the NCATS DSHEA and TCM libraries (AID 1794839)", "outline": "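Concentration–response screen in HepG2-CYP2B6-hCAR cells under 0.75 µM PK11195; 24 h exposure; luminescent reporter signal with multiplexed fluorescent viability.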"}, "[3]": {"experiment": "HepG2 viability counterscreen (readout 1: protease activity) against the NCATS DSHEA and TCM libraries (AID 1794841);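 also: cells exposed to compounds for about 24 h before the protease read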", "outline": "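After HepG2 cells attach for ~4 h, substances are added and incubated ~24 h at 37C, 5% CO2. GF-AFC fluorescence then CellTiter-Glo luminescence give protease and ATP readouts.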"}, "[4]": {"biological_target": "Glutathione peroxidase 1 (Homo sapiens) (UniProt P07203)", "sequence (P07203 whole entry, looked up)": "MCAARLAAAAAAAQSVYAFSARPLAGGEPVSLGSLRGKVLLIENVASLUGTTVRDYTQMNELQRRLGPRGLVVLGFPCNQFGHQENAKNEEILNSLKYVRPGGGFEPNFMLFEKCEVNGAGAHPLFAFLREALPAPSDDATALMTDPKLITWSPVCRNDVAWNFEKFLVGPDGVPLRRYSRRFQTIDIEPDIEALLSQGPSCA", "experiment": "Primary qHTS Assay for Inhibitors of Recombinant Selenoprotein Glutathione Peroxidase 1 (GPX1) (AID 1845191); also: nearly all actives have a fitted effect of over 65% in size; also: potency is read from the fitted curve at half-maximal effect", "outline": "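Recombinant GPX1 (10 nM final) was preincubated with compound for 30 min at room temperature, then reacted with 1 mM GSH, 0.5 mM CHP, 0.5 mM NADPH and 100 nM glutathione reductase; NADPH fluorescence (340/450 nm) was read at 0 and 15 min.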"}, "[5]": {"biological_target": "Cytochrome P450 2D6 (Homo sapiens) (UniProt P10635)", "sequence (P10635 whole entry, looked up)": "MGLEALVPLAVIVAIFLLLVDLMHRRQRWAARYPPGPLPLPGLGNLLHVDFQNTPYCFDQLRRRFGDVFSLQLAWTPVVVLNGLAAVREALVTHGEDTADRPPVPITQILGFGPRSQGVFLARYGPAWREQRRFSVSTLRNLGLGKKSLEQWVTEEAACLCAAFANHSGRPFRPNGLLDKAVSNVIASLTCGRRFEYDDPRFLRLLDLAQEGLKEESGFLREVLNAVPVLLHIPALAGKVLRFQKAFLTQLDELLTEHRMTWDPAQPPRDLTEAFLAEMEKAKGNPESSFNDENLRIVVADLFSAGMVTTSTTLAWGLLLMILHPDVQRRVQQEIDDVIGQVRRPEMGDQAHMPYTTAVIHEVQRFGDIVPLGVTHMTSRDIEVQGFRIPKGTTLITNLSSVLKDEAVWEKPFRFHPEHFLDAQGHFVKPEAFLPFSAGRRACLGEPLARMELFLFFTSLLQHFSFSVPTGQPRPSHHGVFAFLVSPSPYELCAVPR", "experiment": "qHTS for inhibitors of CYP2D6 against the NCATS DSHEA and TCM libraries (AID 1919972)", "outline": "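Steps: enzyme plus luciferin substrate dispensed; test substances pinned; 15 min RT; 1x NADPH regenerating solution added, 30–45 min RT protected from light; detection reagent, 30 min RT; luminescence measured. Minus-enzyme wells as background.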"}, "[6]": {"biological_target": "Cytochrome P450 2C9 (Homo sapiens) (UniProt P11712)", "sequence (P11712 whole entry, looked up)": "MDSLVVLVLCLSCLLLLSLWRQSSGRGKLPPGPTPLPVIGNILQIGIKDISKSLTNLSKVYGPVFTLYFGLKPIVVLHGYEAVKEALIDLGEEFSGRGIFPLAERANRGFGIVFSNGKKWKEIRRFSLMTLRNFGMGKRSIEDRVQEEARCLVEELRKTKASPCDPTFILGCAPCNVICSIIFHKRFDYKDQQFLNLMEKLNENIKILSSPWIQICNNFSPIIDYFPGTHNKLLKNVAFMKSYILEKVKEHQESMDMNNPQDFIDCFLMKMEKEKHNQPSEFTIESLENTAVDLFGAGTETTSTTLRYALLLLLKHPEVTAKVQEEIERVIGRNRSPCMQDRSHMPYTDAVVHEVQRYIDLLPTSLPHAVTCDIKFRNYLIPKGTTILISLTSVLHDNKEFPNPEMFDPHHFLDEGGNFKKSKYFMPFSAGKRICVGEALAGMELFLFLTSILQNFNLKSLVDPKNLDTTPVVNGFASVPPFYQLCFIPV", "experiment": "qHTS for inhibitors of CYP2C9 against the NCATS DSHEA and TCM libraries (AID 1919973); also: potency is read from the fitted curve at half-maximal effect", "outline": "(§1)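 Light output from converted D-luciferin reports remaining CYP activity. Compounds preincubate with enzyme and substrate for 15 min; NADPH regeneration (1x final) runs the reaction for 30-45 min.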"}, "[7]": {"biological_target": "Cytochrome P450 1A2 (Homo sapiens) (UniProt P05177)", "sequence (P05177 whole entry, looked up)": "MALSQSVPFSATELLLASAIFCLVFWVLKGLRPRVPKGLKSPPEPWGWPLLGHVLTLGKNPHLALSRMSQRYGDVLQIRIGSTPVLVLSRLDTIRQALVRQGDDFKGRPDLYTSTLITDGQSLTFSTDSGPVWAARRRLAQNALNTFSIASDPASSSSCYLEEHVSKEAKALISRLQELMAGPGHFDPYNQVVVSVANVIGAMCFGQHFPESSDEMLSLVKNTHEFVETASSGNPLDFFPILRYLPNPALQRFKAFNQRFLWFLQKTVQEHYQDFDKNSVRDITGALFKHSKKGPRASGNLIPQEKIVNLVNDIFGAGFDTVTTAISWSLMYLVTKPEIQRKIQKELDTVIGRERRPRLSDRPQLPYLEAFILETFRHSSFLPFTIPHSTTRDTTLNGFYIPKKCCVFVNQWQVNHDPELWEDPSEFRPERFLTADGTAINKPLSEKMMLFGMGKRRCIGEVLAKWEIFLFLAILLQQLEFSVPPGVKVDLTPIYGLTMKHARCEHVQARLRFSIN", "experiment": "qHTS for inhibitors of CYPIA2 against the NCATS DSHEA and TCM libraries (AID 1919976)", "outline": "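In this quantitative HTS, inhibition of recombinant human CYP1A2 was measured as loss of luciferin-derived luminescence. Turnover ran 30-45 min at RT after NADPH regeneration solution was added.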"}, "[8]": {"experiment": "qHTS Counterscreen for compound interference against the NCATS DSHEA and TCM libraries (AID 1919978)", "details": "firefly luciferase detection reagent interference, luminescence", "outline": "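Interference check: test samples were incubated with D-luciferin (final 1 uM) or buffer only for 15 min, room temperature, in a qHTS titration up to 39.8 uM, then developed with detection reagent and read by luminescence.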"}, "[9]": {"experiment": "Dual reporter qHTS for agonist of Pregnane X Receptor (hPXR) against the NCATS DSHEA and TCM libraries: Fluorescence readout (AID 1920058)", "outline": "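Measures viability of the PXR reporter HepG2 line by protease-substrate fluorescence (405/540 nm), taken 1 h after CellTiter-Fluor addition. Substances are tested as concentration series over a ~24 h exposure, with rifampicin as agonist control.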"}, "[10]": {"biological_target": "Nuclear receptor subfamily 1 group I member 2 (Homo sapiens) (UniProt O75469)", "sequence (O75469 whole entry, looked up)": "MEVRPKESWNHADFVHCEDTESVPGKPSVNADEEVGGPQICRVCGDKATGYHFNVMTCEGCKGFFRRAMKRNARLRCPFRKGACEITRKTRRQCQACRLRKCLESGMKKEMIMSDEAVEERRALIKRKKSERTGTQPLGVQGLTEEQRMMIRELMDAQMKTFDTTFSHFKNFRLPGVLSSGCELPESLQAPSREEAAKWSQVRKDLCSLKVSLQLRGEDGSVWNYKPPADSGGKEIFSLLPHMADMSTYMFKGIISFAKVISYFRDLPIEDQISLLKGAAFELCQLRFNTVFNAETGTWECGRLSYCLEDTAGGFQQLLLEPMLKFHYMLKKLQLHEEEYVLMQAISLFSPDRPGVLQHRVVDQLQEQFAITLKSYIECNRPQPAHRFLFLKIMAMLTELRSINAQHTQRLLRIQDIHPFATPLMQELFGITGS", "experiment": "Dual reporter qHTS for antagonist of Pregnane X Receptor (hPXR) against the NCATS DSHEA and TCM libraries: Luminescence Readout (AID 1920060)", "outline": "(§2)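 Rifampicin-stimulated (2 uM final) hPXR-luciferase HepG2 cells were treated for 24 h with DSNP/TCM substances. Viability came from CellTiter-Fluor fluorescence, reporter activity from ONE-Glo luminescence.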"}, "[11]": {"experiment": "Dual reporter qHTS for antagonist of Pregnane X Receptor (hPXR) against the NCATS DSHEA and TCM libraries: Fluorescence Readout (AID 1920061)", "outline": "as §2"}, "[12]": {"biological_target": "Phospholipid hydroperoxide glutathione peroxidase GPX4 (Homo sapiens) (UniProt P36969)", "sequence (P36969 whole entry, looked up)": "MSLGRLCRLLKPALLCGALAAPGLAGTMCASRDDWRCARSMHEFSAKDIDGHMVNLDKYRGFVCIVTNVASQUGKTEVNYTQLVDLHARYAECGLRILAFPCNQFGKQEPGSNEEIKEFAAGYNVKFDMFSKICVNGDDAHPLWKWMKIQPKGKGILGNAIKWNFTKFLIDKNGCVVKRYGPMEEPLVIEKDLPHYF", "experiment": "Primary qHTS Assay for Inhibitors of Recombinant Selenoprotein Glutathione Peroxidase 4 (GPX4) (AID 1845192)", "outline": "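GR-coupled readout: 100 nM GR, 1 mM GSH, 0.5 mM NADPH; NADPH fluorescence (ex 340/em 450 nm) read at t=0 and after 15 min RT. GPX4 200 nM, preincubated 30 min with compound; substrate 0.5 mM CHP.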"}, "[13]": {"biological_target": "Cytochrome P450 3A4 (Homo sapiens) (UniProt P08684)", "sequence (P08684 whole entry, looked up)": "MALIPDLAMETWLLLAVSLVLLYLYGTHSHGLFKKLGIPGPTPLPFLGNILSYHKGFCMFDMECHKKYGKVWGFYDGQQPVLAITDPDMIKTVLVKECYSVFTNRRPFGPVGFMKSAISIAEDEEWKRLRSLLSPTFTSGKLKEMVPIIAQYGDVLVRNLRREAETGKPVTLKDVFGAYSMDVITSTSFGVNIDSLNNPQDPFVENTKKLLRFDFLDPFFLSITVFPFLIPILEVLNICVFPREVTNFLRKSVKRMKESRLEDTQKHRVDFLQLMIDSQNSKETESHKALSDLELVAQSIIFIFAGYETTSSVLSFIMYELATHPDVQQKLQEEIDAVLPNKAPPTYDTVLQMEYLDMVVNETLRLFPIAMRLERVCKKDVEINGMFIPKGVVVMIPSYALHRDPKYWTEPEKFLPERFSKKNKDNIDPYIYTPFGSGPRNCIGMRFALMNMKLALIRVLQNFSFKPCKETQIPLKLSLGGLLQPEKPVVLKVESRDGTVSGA", "experiment": "qHTS for inhibitors of CYP3A4 against the NCATS DSHEA and TCM libraries (AID 1919971)", "outline": "as §1"}, "[14]": {"experiment": "KB-3-1 P-gp reporter qHTS against the NCATS DSHEA and TCM libraries (AID 1919975)", "outline": "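Cell viability qHTS: 500 KB-3-1 cells/well, substances in titration, ~72 h, 37C; luminescent CellTiter-Glo read.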"}}, "note": "A number with no mark means an inactive call. Inconclusive results are not listed. A call without a number means that no potency is given here. The source made the active and inactive calls. Calls follow the shape of the dose curve; as a rule, active = well fitted curve in the direction sought with a large enough effect; inconclusive = small, poorly fitted or top-dose-only effect, or another doubt; inactive = no such curve, though single readings can be large; an effect the other way counts as inactive or inconclusive. For outcome in this document: nearly all actives have a fitted effect of over 65% in size. For potency in this document: potency is read from the fitted curve at half-maximal effect.", "data": [{"molecule": "CC(C)=CCC/C(C)=C/CC/C(C)=C/CC/C(C)=C/CC1=C(C)C(=O)c2ccccc2C1=O", "values": [{"measurement": "outcome", "setting": "[1]", "value": "inactive"}, {"measurement": "Potency", "setting": "[2]", "value": "inactive"}, {"measurement": "outcome", "setting": "[3]", "value": "inactive"}, {"measurement": "Potency", "setting": "[4]", "value": "inactive"}, {"measurement": "outcome", "setting": "[5]", "value": "inactive"}, {"measurement": "Potency", "setting": "[6]", "value": "14.1 µM (active)"}, {"measurement": "Potency", "setting": "[7]", "value": "inactive"}, {"measurement": "max response", "setting": "[8]", "value": -2.14, "unit": "%"}, {"measurement": "outcome", "setting": "[9]", "value": "inactive"}, {"measurement": "outcome", "setting": "[10]", "value": "inactive"}, {"measurement": "outcome", "setting": "[11]", "value": "inactive"}]}, {"molecule": "CCCCCCCCCCCC(=O)OCC(O)CO", "note": "(centres undefined)", "values": [{"measurement": "outcome", "setting": "[1]", "value": "inactive"}, {"measurement": "Potency", "setting": "[2]", "value": "inactive"}, {"measurement": "outcome", "setting": "[3]", "value": "inactive"}, {"measurement": "Potency", "setting": "[12]", "value": "inactive"}, {"measurement": "outcome", "setting": "[13]", "value": "inactive"}, {"measurement": "outcome", "setting": "[5]", "value": "inactive"}, {"measurement": "Potency", "setting": "[6]", "value": "inactive"}, {"measurement": "outcome", "setting": "[14]", "value": "inactive"}, {"measurement": "max response", "setting": "[8]", "value": 2.27, "unit": "%"}, {"measurement": "outcome", "setting": "[9]", "value": "inactive"}, {"measurement": "outcome", "setting": "[10]", "value": "inactive"}, {"measurement": "outcome", "setting": "[11]", "value": "inactive"}]}, {"molecule": "CCOC(=O)c1c[nH]c2cc(OCC(C)C)c(OCC(C)C)cc2c1=O", "values": [{"measurement": "Potency", "setting": "[4]", "value": "inactive"}]}, {"molecule": "CCC(C(=O)NC(N)=O)c1ccccc1", "note": "(centres undefined)", "values": [{"measurement": "Potency", "setting": "[4]", "value": "inactive"}, {"measurement": "Potency", "setting": "[12]", "value": "inactive"}]}, {"molecule": "O=S(=O)(O)CC(S)CS", "note": "(centres undefined)", "values": [{"measurement": "Potency", "setting": "[4]", "value": "10.1 µM (active)"}, {"measurement": "Potency", "setting": "[12]", "value": "7.08 µM (active)"}]}, {"molecule": "C[N@+]12CCCC[C@@H]1CCC(=C(c1cccs1)c1cccs1)C2", "values": [{"measurement": "Potency", "setting": "[4]", "value": "inactive"}, {"measurement": "Potency", "setting": "[12]", "value": "inactive"}]}, {"molecule": "CC(O)[C@H]1CC[C@H]2[C@@H]3CC[C@@H]4C[C@@H](O)CC[C@]4(C)[C@H]3CC[C@]12C", "note": "(some centres undefined)", "values": [{"measurement": "Potency", "setting": "[4]", "value": "inactive"}, {"measurement": "Potency", "setting": "[12]", "value": "inactive"}]}, {"molecule": "C=C1CC[C@H](O)CC1=C/C=C1\\CCC[C@]2(C)[C@@H]([C@H](C)CCCC(C)(C)O)CC[C@@H]12", "values": [{"measurement": "Potency", "setting": "[4]", "value": "inactive"}, {"measurement": "Potency", "setting": "[12]", "value": "14.1 µM (active)"}]}, {"molecule": "CS(=O)(=O)c1ccc([C@@H](O)[C@@H](COC(=O)CN)NC(=O)C(Cl)Cl)cc1", "values": [{"measurement": "Potency", "setting": "[4]", "value": "inactive"}, {"measurement": "Potency", "setting": "[12]", "value": "inactive"}]}, {"molecule": "C[C@H](NCCc1ccc(O)cc1)[C@H](O)c1ccc(O)cc1", "values": [{"measurement": "Potency", "setting": "[4]", "value": "inactive"}, {"measurement": "Potency", "setting": "[12]", "value": "inactive"}]}, {"molecule": "OCCOCCOCCO", "values": [{"measurement": "Potency", "setting": "[4]", "value": "inactive"}, {"measurement": "Potency", "setting": "[12]", "value": "inactive"}]}, {"molecule": "C[Se]CC[C@H](N)C(=O)O", "values": [{"measurement": "Potency", "setting": "[4]", "value": "inactive"}, {"measurement": "Potency", "setting": "[12]", "value": "inactive"}]}, {"molecule": "O=[N+]([O-])O[C@@H]1CO[C@H]2[C@@H]1OC[C@@H]2O", "values": [{"measurement": "Potency", "setting": "[4]", "value": "inactive"}, {"measurement": "Potency", "setting": "[12]", "value": "inactive"}]}, {"molecule": "COC(=O)c1ccccc1O", "values": [{"measurement": "Potency", "setting": "[4]", "value": "inactive"}, {"measurement": "Potency", "setting": "[12]", "value": "inactive"}]}, {"molecule": "CC(C)(C)C(=O)OCC(=O)[C@H]1CC[C@H]2[C@@H]3CCC4=CC(=O)CC[C@]4(C)[C@H]3CC[C@]12C", "values": [{"measurement": "Potency", "setting": "[4]", "value": "inactive"}, {"measurement": "Potency", "setting": "[12]", "value": "inactive"}]}, {"molecule": "OC[C@H]1O[C@@](CO)(O[C@H]2O[C@H](CO)[C@@H](O)[C@H](O)[C@H]2O)[C@@H](O)[C@@H]1O", "values": [{"measurement": "Potency", "setting": "[4]", "value": "inactive"}, {"measurement": "Potency", "setting": "[12]", "value": "inactive"}]}, {"molecule": "OC[C@@H](O)C(O)[C@H](O)CO", "values": [{"measurement": "Potency", "setting": "[4]", "value": "inactive"}, {"measurement": "Potency", "setting": "[12]", "value": "inactive"}]}, {"molecule": "CCCCCc1ccc(C)cc1O", "values": [{"measurement": "Potency", "setting": "[4]", "value": "inactive"}, {"measurement": "Potency", "setting": "[12]", "value": "inactive"}]}, {"molecule": "O=C(O)CCC(=O)c1ccc(-c2ccccc2)cc1", "values": [{"measurement": "Potency", "setting": "[4]", "value": "inactive"}, {"measurement": "Potency", "setting": "[12]", "value": "inactive"}]}, {"molecule": "FC(F)(F)C(F)(F)C(F)(F)C(F)(F)C(F)(F)F", "values": [{"measurement": "Potency", "setting": "[4]", "value": "inactive"}, {"measurement": "Potency", "setting": "[12]", "value": "inactive"}]}, {"molecule": "CNCC(O)c1ccc(OC(=O)C(C)(C)C)c(OC(=O)C(C)(C)C)c1", "note": "(centres undefined)", "values": [{"measurement": "Potency", "setting": "[4]", "value": "inactive"}, {"measurement": "Potency", "setting": "[12]", "value": "inactive"}]}, {"molecule": "NS(=O)(=O)c1cc2c(cc1Cl)NC(Cc1ccccc1)NS2(=O)=O", "note": "(centres undefined)", "values": [{"measurement": "Potency", "setting": "[4]", "value": "inactive"}, {"measurement": "Potency", "setting": "[12]", "value": "inactive"}]}, {"molecule": "Cc1c(C)c2c(c(C)c1OC(=O)CCC(=O)O)CC[C@@](C)(CCC[C@H](C)CCC[C@H](C)CCCC(C)C)O2", "values": [{"measurement": "Potency", "setting": "[4]", "value": "inactive"}, {"measurement": "Potency", "setting": "[12]", "value": "inactive"}]}]}
